CapD inh: blocks the Bacillus anthracis CapD enzyme | purified CapD enzyme, fluorescence intensity read-out; active compounds read low | z-score (test concentration not listed) | hit rate 0.23% among 140,000 | AID 492967; in the data active means z-score mostly below about -2.9, no sharp cut-off; inactive means mostly above about -1.9
AID504770: growth inhibitors of E. coli YBA685 in a screen for V. cholerae RctB (chromosome II replication) inhibitors; AID 504770; hit rate 0.27% among 130,000; E. coli YBA685 rctB-dependent plasmid, OD600 growth, 3 h; active compounds read low; z-score (test concentration not listed); in the data active means z-score below about -2, passing the limit was not always enough
A number is an active result; . = inactive; / = no result given; ! = not active in a repeat. Only some compounds are listed: those with a hit (about 0.34% of all), similar ones and a draw of the others.

SMILES	CapD inh	AID504770
O=C(Cc1ccccc1)N/N=C/c1ccccc1C(=O)O	/	.
CC(C)(C)NC(=O)c1ccc2c(c1)C(=O)N(Cc1ccco1)C2=O	.	.
O=c1cc(O)c2sc3nc(-c4ccco4)cc(C(F)(F)F)c3c2[nH]1	-6.23	.
COc1ccc(C(=O)Nc2sc(C)c(C)c2CN2CCN(CCO)CC2)cc1	/	.
O=C(Nc1ccccc1Cl)c1cc2c(s1)CCC2	.	.
Cc1ccc(-c2nc(S(=O)(=O)c3ccc(C)cc3)c(N(C)C)o2)cc1	.	.
O=C(O)c1cn(-c2ccc(F)cc2)c2cc(N3CCN(CC(F)(F)F)CC3)c(F)cc2c1=O	.	/
COC1=CC(=O)C(C)=CC1=O	.	-3.1
CCN(CC)S(=O)(=O)c1ccc(C(=O)Nc2nc(-c3ccc4c(c3)OCO4)cs2)cc1	/	.
O=C(O)CN1C(=O)/C(=C\c2cc([N+](=O)[O-])cc(Br)c2O)SC1=S	-7.9	/
CN(C)/C=C/C=C1\N=C(c2ccccc2)OC1=O	-7	.
Cc1ccc(S(=O)(=O)c2ccc(C)cc2)cc1	.	.
O=C1C(=C2SCCS2)CC/C1=C\c1ccccc1	/	.
CCn1cc(C(=O)O)c(=O)c2cc3c(cc21)OCO3	.	-3.75
COc1c(N2CCNC(C)C2)c(F)cc2c(=O)c(C(=O)O)cn(C3CC3)c12 (configuration not stated)	/	-3.5
CCCn1cnc2c1c(=O)[nH]c(=O)n2C	.	-3.7
O=C(c1ccco1)N1N=C(c2c(-c3ccccc3)c3cc(Br)ccc3[nH]c2=O)CC1c1ccco1 (configuration not stated)	.	/
COc1ccc2c(CC(=O)OCc3cc(Cl)c4c(c3)OCO4)coc2c1	/	.
NC(=O)c1oc2ccccc2c1NC(=O)c1cccs1	.	.
Oc1ccc(Cl)cc1-c1csnn1	.	-2.2
CCC(C)CCCCC(=O)NC(CCN)C(=O)NC(C(=O)NC(CCN)C(=O)NC1CCNC(=O)C(C(C)O)NC(=O)C(CCN)NC(=O)C(CCN)NC(=O)C(CC(C)C)NC(=O)C(Cc2ccccc2)NC(=O)C(CCN)NC1=O)C(C)O (configuration not stated)	.	-5.2
COc1cccc(C(=O)c2sc(NC(C)C)nc2N)c1	-4.25	.
CCOC(=O)c1cn(CC)c2cc(N3CCCC3)c(F)cc2c1=O	.	.
Cc1ccc(/C=C2\CC/C(=C\c3ccc(C)o3)C2=O)o1	.	.
CC(C)SC1=NSC2=NC(=O)/C(=C\c3ccc(-c4cccc(C(=O)O)c4)o3)C(=N)N21	-13	.
SMILES	CapD inh	AID504770
Cc1[nH]c2ccccc2c1C(=O)C(C)Sc1nnc(-c2ccccc2)o1 (configuration not stated)	/	.
C/C(=C\C(=O)c1ccc(C)o1)Nc1ccc(F)c(C)c1	.	.
Cc1ccc(CN2CCN(CC(=O)NCCCN3CCN(c4cccc(Cl)c4)CC3)C2=O)cc1	.	.
CC(C)C(=O)Nc1cccc(-c2nc3ccccc3c(=O)o2)c1	.	-3.5
O=C(NC1CCN(Cc2ccccc2Sc2ccc(Cl)cc2)C1)N(Cc1ccco1)Cc1cc2ccccc2o1 (configuration not stated)	.	/
CCn1cc(C(=O)O)c(=O)c2cc(F)c(N3CCN(C(=S)NC)CC3)cc21	.	-7.2
Oc1ccccc1-c1csnn1	.	.
O=C1CSCC(=O)N1c1ccc(F)c(Cl)c1	.	/
CSC(=CC(=O)c1cccc2ccccc12)SC	.	.
CCSc1ccc(C(=O)Nc2ccc(Sc3nc(OC)c4c(n3)OCC4)cc2)cc1	.	/
CC1CC(C)(C)CC2(C1)NC(=O)NC2=O (configuration not stated)	/	.
O=C(O)c1ccc(NC(=O)c2ccc3c(c2)C(=O)N(Cc2ccco2)C3=O)cc1	-7.55	.
COc1ccc(SCc2c(C(=O)c3ccccc3)oc3ccccc23)cc1	.	/
O=C1NC(=S)NC(=O)C1=Cc1ccc(OCc2ccc(C(=O)O)cc2)c(Br)c1	-4.99	/
N#Cc1ccccc1NC(=O)CCS(=O)(=O)c1ccccc1	/	.
O=C(CS(=O)Cc1ccc(Cl)cc1)Nc1cccc(C(F)(F)F)c1 (configuration not stated)	.	/
N#CCC1C(=O)Nc2ccccc21 (configuration not stated)	/	.
S=c1[nH]c2cc(Cl)ccc2o1	.	/
CCC(=O)Nc1ncnc2sc3c(c12)CCCC3	.	.
COc1cc(CNc2ccc(C)cc2)ccc1O	.	.
O=C(c1cccs1)N1CCN(C(=O)c2cccs2)CC1	/	.
C=CCc1ccc(O)c(OC)c1	-10	.
O=C(Cc1ccccc1)NO	/	.
O=c1[nH]c(-c2ccc(F)cc2)nc2c1sc(=S)n2-c1ccccc1	.	.
CCCNS(=O)(=O)c1c(C(=O)OCC)c(C)n(C)c1C	.	.
SMILES	CapD inh	AID504770
COC(=O)C(=C/C=C/N1CCCCC1)C(=O)OC	-4.8	.
Cc1ccnc(SCC(=O)C(C)(C)C)n1	.	.
Cc1ccc(/C=C2/C=CC(=O)O2)o1	-5.2	.
CCOc1ccc(N2CC(O)(c3ccc(OC(F)F)cc3)[N+]3=C2SCCC3)cc1 (configuration not stated)	.	/
CCCCC(C(=O)Nc1ccccc1Cl)N1C(=O)c2ccccc2C1=O (configuration not stated)	.	/
CO/N=C1\CN(c2nc3c(cc2F)c(=O)c(C(=O)O)cn3C2CC2)CC1CN (configuration not stated)	/	-3.6
CSCCNC(=O)NCCNc1ccc([N+](=O)[O-])cn1	.	/

Screening results as filed in PubChem BioAssay.
